# Inconclusive results are not listed. The source made the active and inactive calls. Calls come from the whole dose curve; as a rule, active = well fitted cell-killing curve with a large enough effect in the repeat runs; inconclusive = weak or mixed curves, or effect the other way; inactive = flat fitted curve, though single readings scatter.
# Experiment: qHTS assay to identify small molecule antagonists of the retinoid acid receptor (RAR) signaling pathway - cell viability counter screen (AID 1159551); note: nearly all actives have a fitted effect of over 35% in size
# Conditions: C3RL4 cells viability, ATP luminescence (CellTiter-Glo), 6 h; series mostly up to 92.4 µM; activity change, negative = cytotoxicity: at the top concentration
# From the text: U.S. Tox21 Program National Center for Advancing Translational Sciences [NCATS] NIH Chemical Genomics Center [NCGC] U.S. Environmental Protection Agency [EPA] National Institutes of Environmental Health Sciences [NIEHS] National Toxicology Program [NTP] U.S. Food and Drug Administration [FDA] Tox21 Assay Overview: All-trans Retinoic acid (atRA) is the potent natural metabolite of retinol and plays an important role in normal embryonic development and maintenance of cellular phenotype in adult animals. atRA is the activating ligand for the retinoic acid receptors (RARs) which form heterodimers with retinoid X receptors (RXRs) on the retinoic acid response element (RARE). Through activation of the RAR/RXRs nuclear receptors, atRA regulates the transcription of a large number of protein-coding genes and regulatory RNAs. Intracellular levels of atRA are controlled by the retinol signaling pathway (RSP) that regulates the biosynthesis and catabolism of atRA to maintain physiological levels. Chemicals that interfere with the RSP can cause abnormal intracellular levels of atRA and therefore are potential developmental toxicants. To assess compounds for the potential adverse effect on embryonic development through interfering with retinol signaling, a cell-based RARE luciferase reporter gene assay was used. C3RL4 cell line (OARSA/CFSAN/FDA, Laurel, MD) was used to screen Tox21 10K compound library for identifying inhibitors of the RSP. Also cytotoxicity was assessed by determining the viability of cells based on the quantitation of ATP.
# Tox21 Assay Protocol Summary: C3RL4 cells were seeded at 1,000/well in 4 uL of assay medium into white solid 1,536-well tissue culture plates (Greiner Bio-One North America Inc. Monroe, NC) using a Multidrop Combi (Thermo Scientific, Waltham, MA) dispenser. After incubation at 37 C and 5% CO2 for an overnight, 23 nL of compounds dissolved in DMSO, positive control or DMSO only were transferred by a Pintool station (Kalypsys, San Diego, CA). One ul of 1 uM (final concentration) of Retinol was added right after the compound addition by using a Flying Reagent Dispenser (FRD) (Aurora Discovery, San Diego, CA). After 6 hr incubation at 37 C and 5% CO2, 5 uL of CellTiter-Glo reagent (Promega Corporation, Madison, WI) was added to each assay plate using an FRD. Luminescence was quantified on a ViewLux plate reader (PerkinElmer, Waltham, MA) after 30 min incubation at room temperature.
# % is set by controls: 0 for no effect and ±100 for the full control effect.
row,SMILES,"activity change, negative = cytotoxicity"
1,O=C1OC(CN2CCOCC2)CN1/N=C/c1ccc([N+](=O)[O-])o1 (stereo not given),-0.748% [at 42.5 µM] (inactive)
2,COc1ccc(C(=O)Nc2nc3ccccc3c(NCc3ccccc3)c2C#N)cc1,-1.86% (inactive)
3,O=C(O)C(S)C(S)C(=O)O (stereo not given),0.221% [at 42.5 µM] (inactive)
4,CN(C)CCN(Cc1ccc(Cl)cc1)c1ccccn1,-4.59% [at 42.5 µM] (inactive)
5,COc1cc(Cl)ccc1Oc1ccc(Cl)cc1Cl,-0.272% (inactive)
6,Nc1ccc([N+](=O)[O-])c(C(F)(F)F)c1,-5.48% [at 42.5 µM] (inactive)
7,CC1CCC(=O)C1=O (stereo not given),1.1% (inactive)
8,c1ccc(CNCCNCc2ccccc2)cc1,-0.608% [at 42.5 µM] (inactive)
9,O=C1CCCCCCCCCCCC(=O)OCCO1,-1.03% (inactive)
10,CCn1cc(C(=O)O)c(=O)c2cnc(N3CCNCC3)nc21,-0.416% [at 42.5 µM] (inactive)
11,Cc1cc(C(=O)O)ccc1[N+](=O)[O-],3.46% (inactive)
12,CCOc1ccc(O)cc1,2.42% (inactive)
13,Cn1c(=O)cc(Oc2ccc(F)cc2F)c2cnc(NCC(C)(C)O)nc21,0.658% (inactive)
14,Nc1ncn([C@H]2C[C@H](O)[C@@H](CO)O2)c(=O)n1,0.221% [at 42.5 µM] (inactive)
15,CC(C)(COC(=O)c1ccccc1)COC(=O)c1ccccc1,-1.16% (inactive)
16,CCCCO,3.26% (inactive)
17,CCCCNc1ccc(C(=O)OCCOCCOCCOCCOCCOCCOCCOCCOCCOC)cc1,-0.335% [at 42.5 µM] (inactive)
18,Cc1ccc(C(C)OC(=O)C2(C)CCC(C(=O)O)C2(C)C)cc1 (stereo not given),0.293% [at 42.5 µM] (inactive)
19,C[C@@H](c1ncncc1F)C(O)(Cn1cncn1)c1ccc(F)cc1F (stereo not given in full),-0.556% [at 42.5 µM] (inactive)
20,COc1ccc(-c2nc3ccc(C4=NNC(=O)CC4C)cc3[nH]2)cc1 (stereo not given),-5.1% [at 42.5 µM] (inactive)

row,SMILES,"activity change, negative = cytotoxicity"
1,CN1CCC(=C2c3ccccc3Sc3ccccc32)CC1,-2.04% [at 42.5 µM] (inactive)
2,CN(C)C(=O)NC1(c2ccccc2)CCN(CC[C@@]2(c3ccc(F)c(F)c3)CN(C(=O)c3ccccc3)CCO2)CC1,-0.263% (inactive)
3,O=C(Nc1ccc(S(=O)(=O)N2CCOCC2)cc1)c1cc(Cl)ccc1NS(=O)(=O)c1ccc(Cl)s1,-8.33% [at 42.5 µM] (inactive)
4,CCCCCCOC(=O)NC(=N)c1ccc(NCc2nc3cc(C(=O)N(CCC(=O)OCC)c4ccccn4)ccc3n2C)cc1,10.2% [at 42.5 µM] (inactive)
5,C/C=C(/C(=C/C)c1ccc(OC(C)=O)cc1)c1ccc(OC(C)=O)cc1,2.98% [at 42.5 µM] (inactive)
6,C/C(=C(\CCOP(=O)(O)O)SC(=O)c1ccccc1)N(C=O)Cc1cnc(C)nc1N,2.57% [at 8.39 µM] (inactive)
7,C#CCN(C)CCCOc1ccc(Cl)cc1Cl,-6.32% [at 42.5 µM] (inactive)
8,c1ccc(-c2ccccn2)nc1,-0.176% (inactive)
9,c1cc(CCCc2ccncc2)ccn1,-0.063% (inactive)
10,CCOC(=O)C1=C[C@]2(CC)CCCN3CCc4c(n1c1ccccc41)[C@@H]32,-7.02% [at 42.5 µM] (inactive)
11,O=C(O)c1ccco1,-0.948% (inactive)
12,CCCCC(CC)COC(=O)COc1ccc(Cl)cc1Cl (stereo not given),-1.76% (inactive)
13,CNCCCN1c2ccccc2CCc2ccccc21,0.168% [at 42.5 µM] (inactive)
14,ClCCOCCOCCCl,-0.94% (inactive)
15,CN1Cc2cc(C(=O)N3CCC(C4CCNCC4)CC3)ccc2NC(CC(=O)O)C1=O (stereo not given),-2.88% [at 42.5 µM] (inactive)
16,CC(CC=O)c1ccccc1 (stereo not given),1.68% (inactive)
17,CCCOC(C(=O)OC1CCN(C)CC1)(c1ccccc1)c1ccccc1,-3.34% [at 42.5 µM] (inactive)
18,Cc1nn(C)c(Oc2ccccc2)c1/C=N/OCc1ccc(C(=O)OC(C)(C)C)cc1,-4.4% (inactive)
19,C1CCCNCCC1,-0.434% (inactive)
20,CCOC(=O)C(F)(F)F,3.3% (inactive)

# Reference: PubChem BioAssay (Tox21)
